Structures are written as SMILES. The panel holds about 83,000 compounds, 20% with a hit somewhere; the sample as a whole holds those more often.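 Cells were grown in 96-well plates and exposed to the test compound at a single concentration for 48 hours; results are reported as percent growth, with values below 10 considered active.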 Active and inactive are the calls of the source.

This experiment has as its system CAKI-1 renal. Put plainly: NCI-60 one-dose screen, 48 h (100 = growth as untreated, 0 = no growth, -100 = all killed). As to conditions: 10 µM unless noted. As to the method:
Growth inhibition of the CAKI-1 human tumor cell line is measured as a screen for anti-cancer activity. Cells are grown in 96 well plates and exposed to the test compound for 48 hours. Compounds are tested at a single concentration, which is 10^-5 M for most compounds. The reported endpoint is percent growth (GI% or GIPRCNT), where numbers from 0 - 100% represent growth inhibition, and numbers from -100% - 0 represent cell death. For example, a value of 40 represents 60% growth inhibition. A value of 0 means no net growth occurred over the course of the experiment. A value of -40 indicates 40% of cells at the beginning of the experiment died by the end of the experiment. A value of -100 means all cells are dead at the end of the experiment.
NCI-60 Human Tumor Cell Lines Screen was performed using the standard one-dose NCI protocol, which is described in more detail at https://dtp.cancer.gov/discovery_development/nci-60/default.htm.
Compounds with GIPRCNT values below 10 were considered active. Activity score was based on GIPRCNT using the following formula: […]
Score is 0 for GIPRCNT values of 100 or above, 50 for GIPRCNT values of 0, and 100 for GIPRCNT values of -100.
Regarding `O=C1OCC2=C1C(c1cccc(F)c1)c1cc3c(cc1N2CCO)CCC3` (stereo not given), the growth was 32.5% (inactive).
In the case of `COc1ccc(CNc2c3ccccc3nc3ccccc23)cc1OC` it was 10.5% (inactive); in that of `COc1ccc(/C=C2/CCc3cc4ccc(OC)cc4[o+]c32)c(O)c1`, 81% (inactive); in that of `CCOc1ccccc1NC(=O)CCC(=O)OC`, 92.4% (inactive).
Take `COc1ccc(-c2ccc(-c3ccc(C(=N)N)nc3)s2)cc1`: the growth is -92.3% (active).
In the case of `O=C(O)CCCN1C(=O)CSC1=S` it was 104% (inactive); in that of `Cc1c(C)c2c(c(C)c1OC(=O)CCC(=O)[O-])CCC(C)(CCCCCCCCCCC[P+](c1ccccc1)(c1ccccc1)c1ccccc1)O2` (stereo not given), -28.3% (active); in that of `O=C(O)COc1ccc(F)cc1`, 94.7% (inactive).
Consider `N#Cc1c(-c2ccc(Cl)cc2)nc(NN=Cc2cccc(Cl)c2)nc1N1CCOCC1`, for which the growth was 67.4% (inactive).
In the case of `Cn1cc(-c2csc(-c3cn(C)c4ccc(F)cc34)n2)c2cnccc21` it was -43.9% (active).
In the case of `C=C1C(=O)O[C@H]2[C@H]1CC/C(COC(=O)NCc1ccc(Cn3c(=O)sn(CCCC)c3=O)cc1)=C\CC[C@@]1(C)O[C@@H]21` it was 40.6% (inactive); in that of `CCCCCCCCOC(=O)c1c(C)[nH]c(/C=C2\N=C(c3ccc[nH]3)C=C2OC)c1C`, -13.2% (active); in that of `CCNc1nc(-c2ccc(Cl)c(OC)c2)c(-c2ccnc(NCCNS(=O)(=O)c3ccc(Cl)cc3)n2)s1`, 30.4% (inactive).
In the case of `Cc1ccc(S(=O)(=O)c2nc(-c3ccccc3)oc2S(C)=O)cc1` (stereo not given) it was -98.4% (active); in that of `CC(=O)c1ccc(Nc2nccc(-c3ccc(Cl)cc3)n2)cc1`, 92.6% (inactive); in that of `CCN1CCN(c2nc(NNC(=O)c3ccc(OC)cc3)nc(N3CCN(C(c4ccccc4)c4ccccc4)CC3)n2)CC1`, 24% (inactive).
In the case of `CC(C)(C)c1ccc(C(=O)Nc2sc3c(c2C#N)CCC(=O)C3)cc1`, the growth was -74.4% (active).
In the case of `C#Cc1cccc(Nc2ncnc3ccc(-c4cnc(Cl)c(NS(C)(=O)=O)c4)cc23)c1` it was -31.9% (active).
In the case of `C#CC#CC#CC#CC#CC#CC#CC#CC[C@@H]1OC[C@H](COC(=O)O[C@@H](C(=O)O[C@H]2C[C@@]3(O)[C@@H](OC(=O)c4ccccc4)[C@@H]4[C@]5(OC(C)=O)CO[C@@H]5C[C@H](O)[C@@]4(C)C(=O)[C@H](OC(C)=O)C(=C2C)C3(C)C)[C@@H](NC(=O)c2ccccc2)c2ccccc2)O1` it was 71% (inactive); in that of `FC(F)(F)c1cccc(-c2nnn(Cc3cc(-c4cccc(Cl)c4)no3)n2)c1`, 98.9% (inactive); in that of `CC(Cc1cccc2ccccc12)C(N)=O` (stereo not given), 93.8% (inactive).
In the case of `O=C(NC1CCCCCC1)c1ccc2c(=O)n3c(nc2c1)CCCCC3` it was 108% (inactive); in that of `COC(=O)[C@H]1Cc2c([nH]c3ccccc23)[C@H](c2ccc3c(c2)OCO3)N1`, 82.3% (inactive).
As to `COC12C=C/C(=C(/C(=O)OCc3ccccn3)C(=O)CCCCCCCCC3(OC)C=C/C(=C(/C(=O)OCc4ccccn4)C(=O)CCCCCCCC1)O3)O2`, the growth was -4.53% (active).
In the case of `O=C1/C(=C/c2ccccc2)COc2ccc(O)cc21` it was 93.5% (inactive); in that of `O=C(Cn1cc(CSc2nc3ccccc3o2)nn1)Nc1ccc([N+](=O)[O-])cc1`, 82% (inactive).
As for `Fc1ccc(/C=C/c2cc(/C=C/c3ccc(F)cc3)n(-c3cc(F)cc(F)c3)n2)cc1`, the growth is 90.6% (inactive).
In the case of `CC(=O)O[C@H]1CC[C@@]2(C)C(=CC[C@@H]3[C@@H]2CC[C@]2(C)C(Cl)=C(c4nc5ccc(Cl)cn5c4NC(C)(C)C)C[C@@H]32)C1` it was 65.1% (inactive); in that of `O=C(Nc1cccc(Cl)c1)Oc1c(Cl)c(Cl)c(Cl)c(Cl)c1Cl`, 88.2% (inactive).
In the case of `CCCCCN(CCCCC)CC(O)c1c(Cl)ccc2ccccc12` (stereo not given) it was 60% (inactive); in that of `O=C(Nc1ccc(Oc2cccc(F)c2)c(Cl)c1)c1cnccn1`, 25.2% (inactive); in that of `Nc1cc(-c2ccc(Cl)cc2)nn1-c1nc(-c2ccc(Br)cc2)cs1`, 97.8% (inactive).
Take `C(CCCSC1=NCCN1)CCSC1=NCCN1`: the growth was 101% (inactive).
In the case of `COc1cccc(-c2cc(-c3ccc(Nc4nc(Nc5ccc(Cl)cc5)nc(Nc5ccc(Cl)cc5)n4)cc3)nc(N)c2C#N)c1` it was 37.3% (inactive); in that of `CN1CCN(Cc2ccc(NC(=O)c3cncc(C#Cc4cnc(N)c5ncccc45)c3)cc2Cl)CC1`, 73.5% (inactive); in that of `C=C(c1ccc(C(=O)O)c(F)c1)c1cc2c(cc1C)C(C)(C)C=CC2(C)C`, 81.7% (inactive).
Take `NCCCCCNc1noc(Cc2c[nH]c3cc(Br)ccc23)n1`: the growth was 35.3% (inactive).
Consider `CCOC(=O)c1c(C)nc2c(c1N)C(=O)C(=O)N2CCc1ccc(OC)c(OC)c1`, for which the growth was 60.2% (inactive).
Regarding `O=C(/C=C/C12c3ccccc3C(c3ccccc31)C1C(=O)NC(=O)C12)c1cccs1` (stereo not given), the growth is 52.2% (inactive).
With `CCC(C)C(N)C(=O)NC(CC(C)C)C(=O)N1CCCC1C(=O)NC(Cc1c[nH]c2ccccc12)C(=O)NC(CCCCN)C(=O)NC(Cc1c[nH]c2ccccc12)C(=O)N1CCCC1C(=O)NC(Cc1c[nH]c2ccccc12)C(=O)NC(Cc1c[nH]c2ccccc12)C(=O)N1CCCC1C(=O)NC(Cc1c[nH]c2ccccc12)C(=O)NC(CCCNC(=N)N)C(=O)NC(CCCNC(=N)N)C(N)=O` (stereo not given), the growth was 90.4% (inactive).
